Assay results from PubChem BioAssay AID720597 (Broad Institute, 2013).
Results with a measured potency or affinity are listed apart. Calls of active or inactive are those of the source.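 How the source made its calls: active means fitted half-maximal dose no more than twice the top valid tested dose, for compounds that lower signal; inconclusive means fit invalid, or curve flat with activity between -70 and -30; inactive means potency past limit, curve flat within ±30, or signal increasing.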

target: NAD-dependent protein deacylase sirtuin-5, mitochondrial (Homo sapiens) (UniProt Q9NXA8); assay: SIRT5 deacylase inhibitors, dose response, biochemical, fluorescence imaging, cherry-pick, set 6 (AID 720597); conditions: Purified SirT5, succinyl-peptide-AMC/trypsin fluorescence; series mostly up to 15 µM; activity change, negative = inhibition: at the top concentration;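 further: lower AMC signal can also come from blocking the trypsin step; 0% = median of neutral control wells and -100% = median of positive control wells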
Sequence (Q9NXA8 whole entry, looked up): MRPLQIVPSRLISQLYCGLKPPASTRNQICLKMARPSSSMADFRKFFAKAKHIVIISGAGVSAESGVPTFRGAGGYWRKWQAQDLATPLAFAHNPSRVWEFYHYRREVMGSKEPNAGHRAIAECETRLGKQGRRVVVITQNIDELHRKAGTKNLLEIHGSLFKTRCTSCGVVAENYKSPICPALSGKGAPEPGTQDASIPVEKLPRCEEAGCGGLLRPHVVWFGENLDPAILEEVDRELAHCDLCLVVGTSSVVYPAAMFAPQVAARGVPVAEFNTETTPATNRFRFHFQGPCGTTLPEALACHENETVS

Activity change, negative = inhibition, inactive:
CCCC#Cc1ccc2c(c1)O[C@H](CN(C)C(=O)Nc1ccccc1F)[C@@H](C)CN([C@H](C)CO)S2(=O)=O -20.4%, COc1ccccc1NC(=O)Nc1ccc2c(c1)C(=O)N(C)C[C@H](OC)[C@H](C)CN[C@@H](C)CO2 -29.5%, C[C@H]1CN([C@@H](C)CO)S(=O)(=O)c2ccc(/C=C/c3ccccc3)cc2O[C@H]1CN(C)C(=O)NC1CCCCC1 4.14%, CC(C)CC#Cc1ccc2c(c1)O[C@@H](CN(C)C(=O)Nc1ccccc1F)[C@@H](C)CN([C@@H](C)CO)S2(=O)=O -14.6%, C[C@H](CO)N1C[C@H](C)[C@H](CN(C)C(=O)NC2CCCCC2)Oc2cc(/C=C/c3ccccc3)ccc2S1(=O)=O 16.9%, C[C@@H]1CN([C@H](C)CO)S(=O)(=O)c2ccc(C#Cc3ccc(F)cc3)cc2O[C@@H]1CN(C)C(=O)NC1CCCCC1 -17%, COc1cccc(S(=O)(=O)N(C)C[C@H]2Oc3cc(C4=CCCC4)ccc3S(=O)(=O)N([C@@H](C)CO)C[C@@H]2C)c1 10.5%, CN(C)C(=O)c1cccc(-c2ccc([C@@H]3[C@H]4CN(S(C)(=O)=O)CCCCN4[C@H]3CO)cc2)c1 -14.8%, Cn1cnc(CCNC(=O)C[C@@H]2CC[C@@H]3[C@H](COC[C@@H](O)CN3C(=O)Nc3ccc(Cl)cc3)O2)c1 2.98%, CCCNC(=O)N1[C@@H]2Cn3c(cccc3=O)[C@H]1[C@@H](C(=O)N1CCC(Cc3ccccc3)CC1)[C@@H]2CO 2.68%, COc1ccc(S(=O)(=O)Nc2ccc3c(c2)C(=O)N([C@@H](C)CO)C[C@@H](C)[C@H](CN(C)Cc2ccc(-c4ccccc4)cc2)O3)cc1 -10.6%
